This excerpt belongs to a sample that is enriched for hits.
Shiga toxin inh: blocks Shiga toxin action in Vero cells | Vero cells, Shiga toxin protein synthesis inhibition reporter | inhibition, % at 38.7 µM | 290,000 tested, 9.2% active | AID 2315; in the data active means inhibition mostly above about 28%, no sharp cut-off; inactive means mostly below about 43%; further: 0% is about no effect
VACV mCherry inh: vaccinia inhibition (mCherry reporter) | Potency, µM (series often up to 36.5 µM), inactives show at the highest dose activity change, negative = inhibition, actives largely listed as inhibitors | Vaccinia virus mCherry reporter infection, fluorescence | 310,000 tested, 0.63% active | AID 720579; calls by dose curve; tested in A549 cells; further: potency means the concentration at half of the fitted maximal effect; on the % scale 0 is the no-effect control and ±100 the full control effect; nearly all actives have a fitted effect of over 35% in size
CHX counter: affects cycloheximide protein synthesis inhibition readout, counter-screen. 300,000 tested, 12% active. max response, %. cell reporter, cycloheximide protein synthesis inhibition counterscreen; in the data active means max response mostly above about 13%, no sharp cut-off; inactive means mostly below about 14%; further: read at 38.3 µM for the half of the compounds with a filed dose; 0% is about no effect
Marburg entry inh: Marburg virus entry inhibition; Marburg virus pseudotyped entry inhibition, cell reporter; Potency, µM (doses to about 37.8 µM), for the others: top-dose activity change, negative = inhibition, actives largely listed as inhibitors; 300,000 tested, 1.8% active; calls by dose curve; tested in HEK293 cells; further: potency means the concentration at half of the fitted maximal effect; on the % scale 0 is the no-effect control and ±100 the full control effect
Vaccinia Venus: inhibitors of vaccinia virus (Venus reporter); AID 720580; Potency, µM (highest dose often 36.5 µM), for inactives: top-dose activity change, negative = inhibition, actives largely listed as inhibitors; Vaccinia virus Venus reporter expression, fluorescence; 330,000 tested, 0.46% active; calls by dose curve; tested in A549 cells; further: potency means the concentration at half of the fitted maximal effect; on the % scale 0 is the no-effect control and ±100 the full control effect; nearly all actives have a fitted effect of over 30% in size
LASV entry inh: blocks Lassa virus binding to or entry into cells. Potency, µM (series often up to 37.9 µM), without a hit: at the top dose activity change, negative = inhibition, usual class: inhibitors. 300,000 tested, 1.2% active. AID 540256. Lassa virus pseudotype entry inhibition, cell reporter; calls by dose curve; tested in HEK293 cells; further: potency means the concentration at half of the fitted maximal effect; on the % scale 0 is the no-effect control and ±100 the full control effect; nearly all actives have a fitted effect of over 50% in size
Numbers without * were called inactive; [ ] = another dose, or the depositor's remark.

What do the screens show for `COc1cc2oc(=O)cc(-c3ccc(-c4ccc(N(C)C)cc4)cc3)c2c(OC)c1OC`?
Shiga toxin inh: active; VACV mCherry inh: -9%; CHX counter: 64*; Vaccinia Venus: -18%

How did Cc1ncc2c(c1CNS(=O)(=O)N(C)C)CCN(C(=O)/C=C/c1ccccc1Cl)C2 do in these assays?
VACV mCherry inh: -20%; Vaccinia Venus: -13%

How did CCn1c(O)c(/C=N/NC(=O)c2ccccc2)c(=O)[nH]c1=S do in these assays?
Shiga toxin inh: 44*; CHX counter: 31*

How did Clc1cccc(Cl)c1/C=C/c1ccn[nH]1 do in these assays?
Shiga toxin inh: 67*; CHX counter: 35*

How did COC(=O)C[C@@H]1CC[C@H](NC(=O)c2ccccc2)[C@@H](CO)O1 do in these assays?
VACV mCherry inh: -5%; Vaccinia Venus: -6%

What do the screens show for `CCOc1ccc(-c2nnc(-c3ccco3)o2)cc1OCC`?
Shiga toxin inh: 88*; VACV mCherry inh: -11%; CHX counter: 46*; Marburg entry inh: -24%; Vaccinia Venus: -11%; LASV entry inh: 17%

Results for N/C(CCCN1CCCCC1)=N\O ?
Marburg entry inh: 4%

How did CN(C)c1ccc(/C=C/c2ccnc3ccc(O)cc23)cc1 do in these assays?
VACV mCherry inh: -18%; Vaccinia Venus: 5%

How did O=c1[nH]c(Nc2nc3ccccc3o2)nc2c1CCCC2 do in these assays?
Shiga toxin inh: 76*; VACV mCherry inh: inconclusive; CHX counter: 39*; Marburg entry inh: 6.5µM*; Vaccinia Venus: inconclusive; LASV entry inh: 5.2µM*

How did Cn1cccc1C(=O)OCC(=O)NC(=O)c1ccc(Cl)cc1 do in these assays?
VACV mCherry inh: -13%; Marburg entry inh: inconclusive; Vaccinia Venus: -10%; LASV entry inh: 20%

Results for CC(C)CO/N=C1\C[C@@H](O)[C@@H](O)[C@@H]2[C@@H]3C(=O)N(c4cccc(Oc5ccccc5)c4)C(=O)[C@@H]3CC[C@@H]12 ?
Marburg entry inh: -1%[14.2 µM]

What do the screens show for `Cc1cc(C(=O)COc2ccccc2[N+](=O)[O-])c(C)n1C1CC1`?
Shiga toxin inh: 65*; VACV mCherry inh: inconclusive; CHX counter: 28*; Marburg entry inh: 21%[46.1 µM]; Vaccinia Venus: -17%; LASV entry inh: 12%[46.1 µM]

What do the screens show for `CCC(C)(C)C1CCC(=NNC(=O)c2ccoc2C)CC1` (configuration not stated)?
Shiga toxin inh: 69*; VACV mCherry inh: -20%; CHX counter: 56*; Marburg entry inh: inconclusive; Vaccinia Venus: -7%; LASV entry inh: -1%

Results for O=C(/C=C/c1cccc2ccccc12)N1CCOCC1 ?
Shiga toxin inh: 86*; VACV mCherry inh: inactive; CHX counter: 32*; Marburg entry inh: 27%[46.1 µM]; Vaccinia Venus: -7%; LASV entry inh: -2%

Results for COc1cc2nc(CN(C)Cc3ccc(OC)c(OC)c3OC)[nH]c(=O)c2cc1OC ?
Shiga toxin inh: 37*; VACV mCherry inh: -1%; CHX counter: 11*; Vaccinia Venus: -9%

Results for CC(=O)Nc1cccc(C(=O)N/N=C/c2cccnc2)c1 ?
Shiga toxin inh: 22; VACV mCherry inh: -9%; CHX counter: 2; Marburg entry inh: inconclusive; Vaccinia Venus: 6%; LASV entry inh: 0%

What do the screens show for `NS(=O)(=O)c1ccc(NC(=O)Nc2ccc(S(N)(=O)=O)cc2)cc1`?
Shiga toxin inh: 1; VACV mCherry inh: -2%[7.34 µM]; CHX counter: -1; Marburg entry inh: 0%[46.1 µM]; Vaccinia Venus: -30%[7.34 µM]; LASV entry inh: -4%

How did Cc1cc(-c2nnc(CCC(=O)NC(C)c3cccc4ccccc34)o2)no1 (configuration not stated) do in these assays?
Shiga toxin inh: 15; VACV mCherry inh: 4%; CHX counter: 6; Vaccinia Venus: 3%

Results for Cc1cccc(C(=O)N2CCc3cc(-c4nc(NC(=O)CN5CCCC5)sc4C)ccc32)c1 ?
Shiga toxin inh: 2; VACV mCherry inh: inconclusive; CHX counter: 1; Marburg entry inh: 10µM*; Vaccinia Venus: -28%; LASV entry inh: inconclusive

What do the screens show for `O=C(Nc1cccnc1)c1ccc(COCC(F)(F)F)cc1`?
Shiga toxin inh: 38*; VACV mCherry inh: -4%; CHX counter: 12*; Marburg entry inh: 6%; Vaccinia Venus: -4%; LASV entry inh: inconclusive

What do the screens show for `COc1ccc(-c2cc(C)no2)cc1S(=O)(=O)Nc1c(C)cc(C)cc1C`?
VACV mCherry inh: -10%; Vaccinia Venus: -23%; LASV entry inh: inconclusive
